# The whole screen tested about 410,000 compounds, of which about 18,000 (4.4%) were called active. Not shown: some 7% with an inconclusive outcome. This is one part of a sample in which actives are shown more often than they occur. Unmarked numbers belong to inactive results. Cut-off read from the data, not from the text of the source: active = activity change below about -60%; inconclusive = no clear call, values can overlap the other calls; inactive = above about -39%.
# Experiment: qHTS Assay for inhibitors of the human cytomegalovirus (HCMV)
# Conditions: HFF cells, HCMV-luciferase reporter, 72 h; at 57.5 µM; active compounds read low
# Summary of the method: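 HFF cells seeded 16 h at 37C, treated with compounds, infected with luciferase-reporter HCMV at MOI 1 PFU/cell; luciferase read at 72 h post infection, normalized to buffer-only and Salinomycin controls.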
# % is set by controls: 0 for no effect and ±100 for the full control effect.
row,Structure (SMILES),"activity change, negative = inhibition"
1,CCc1n[nH]c(=S)n1/N=C/c1c[nH]c2ccc(Br)cc12,-6.5%
2,CCOC(=O)c1cnc2c(C)cc(Cl)cc2c1NCCc1ccc(OC)c(OC)c1,-5.49%
3,Oc1ccc(N2CCN(C(=S)NCc3ccccc3)CC2)cc1,-63.6% (active)
4,O=C(NCCCNC(=O)NC1CCCCC1)NC1CCCCC1,-14.1%
5,Cc1ccc(C(=O)Nc2ccccc2F)cc1S(=O)(=O)N1CCOCC1,31.5%
6,Cc1ccc(N(CC(=O)NC2CCCCC2)C(=O)CCCC(=O)Nc2ccccn2)c(C)c1,0.377%
7,O=C(OCCOc1ccccc1Cl)c1cc(S(=O)(=O)N2CCCCC2)ccc1N1CCOCC1,-69.8% (active)
8,O=C(NNC(=O)c1ccccc1[N+](=O)[O-])Nc1ccccc1C(F)(F)F,-0.175%
9,CCN(CC)CCNC(=O)c1ccc(NC(=O)c2c(F)cccc2Cl)cc1,-23.1%
10,CCOc1ccc(-c2cc3c(=O)n(CC(=O)NCc4ccc(OC)cc4)ccn3n2)cc1,78.4%
11,O=C(NC1CCCC1)C(c1ccco1)N(C(=O)c1csnn1)c1ccccc1 (centres undefined),13.9%
12,CCCCC12CN3CC(C)(CN(C1)C3c1ccc(O)c(OC)c1)C2=O (centres undefined),4.32%
13,Cc1cc(C)cc(Nc2ncnc3onc(-c4ccc(F)cc4)c23)c1,-23.4%
14,Cc1ccc(-c2nc(S(=O)(=O)c3ccc(C)cc3)c(N3CCCCCC3)o2)cc1,-3.36%
15,CC1=C(C(=O)Nc2ccccc2)C(c2ccc(C)cc2)n2nc(SCc3ccccc3C)nc2N1 (centres undefined),1.28%
16,CCOc1ccc(NCCC(=O)c2ccc3c(c2)OCO3)cc1,-3.98%
17,CCN(CC)S(=O)(=O)c1ccc(C(=O)N=c2sc3cccc(OC)c3n2C)cc1,-2.8%
18,C=CCN1C=C(C(=O)c2ccccc2)C(=O)CC1,-25.3%
19,CCCCN1C(N)=NC[C@@H]1CC1CCCCC1,-18.4%
20,CCCCN(C)c1nnc(NC(=O)Nc2ccc(Br)c(C)c2)s1,-4.35%
21,COc1cc(C(=O)N2CCN(C(=O)COc3cccc(C)c3)CC2)cc(OC)c1OC,28.1%
22,Cc1cccc(NC(=O)CSc2nc3c(oc4ccccc43)c(=O)n2-c2ccc(F)cc2)c1,-12%
23,Cc1ccc(C)c(N2CCN(S(=O)(=O)c3c(C)[nH]c(C)c3C(=O)N3CCCC3)CC2)c1,-31.6%

row,Structure (SMILES),"activity change, negative = inhibition"
1,Cc1ccc2c(c1)N(C(=O)CCC(=O)NCc1ccccc1F)CC(C)O2 (centres undefined),8.23%
2,Cc1ccc(N(Cc2ccccc2O)C(=O)c2ccccc2F)cc1,-8.68%
3,O=S(=O)(NCCc1ccc(Cl)cc1)c1cccs1,-79.1% (active)
4,CCOc1ccc(NC(=O)CN(Cc2ccccc2)S(=O)(=O)c2ccc(Cl)cc2)cc1,2.3%
5,Cc1ccccc1C(CC(=O)c1cccs1)C(C#N)C#N (centres undefined),-89.2% (active)
6,O=S(=O)(c1ccc(Cl)cc1)c1nnn2c1nc(NC1CCCC1)c1sccc12,21.2%
7,CC(C(=O)N1CCN(c2ccccc2F)CC1)c1ccc([N+](=O)[O-])cc1 (centres undefined),-11.5%
8,O=C(NCCCO)c1nn(-c2ccc(Cl)cc2)nc1CO,-7.65%
9,CCOc1ccccc1C(=O)NC1(C(F)(F)F)C(=O)Nc2c1c(=O)[nH]c(=O)n2-c1ccc(F)cc1 (centres undefined),-8.54%
10,Cc1nn(C(=O)c2c(F)cccc2F)c(C)c1S(=O)(=O)N1CCOCC1,9.99%
11,COc1cccc(N2CCN(CC(=O)Nc3ccnn3C3CCCC3)CC2)c1,-60.5% (active)
12,CCCCNc1ccc(-c2nc(-c3ccncc3)no2)cc1[N+](=O)[O-],14.6%
13,COCCCNC(=S)NNC(=O)C(O)(c1ccccc1)c1ccccc1,-17.8%
14,Cc1ccc(C)c(NC(=O)C2CCCN(S(=O)(=O)c3cn(C)cn3)C2)c1 (centres undefined),44.9%
15,C=C(C)CNC(=S)Nc1ccc(S(=O)(=O)Nc2cnc3ccccc3n2)cc1,-30.9%
16,Cc1ccccc1NC(=O)Cn1c(=O)n(CCCCC(=O)NCc2ccccc2Cl)c(=O)c2ccccc21,0.203%
17,CN(CC(=O)NCc1cccnc1)S(=O)(=O)c1cc(Cl)ccc1Cl,-21.9%
18,O=C(CSc1nc2ccccc2nc1Cc1ccccc1)N1CCCCC1,-18.6%
19,COc1cc(C(=O)Nn2c(CC(C)C)nc3ccccc3c2=O)cc(OC)c1OC,36.7%
20,COc1ccc(NC(=S)NCC2CCN(c3ccc(OC)cc3)C2)cc1 (centres undefined),-63.2% (active)
21,COc1ccccc1CNC(=O)CCCCn1c(=O)c2ccccc2n(CC(=O)Nc2cc(Cl)ccc2C)c1=O,-9.62%
22,CCOC(=O)c1ccc(NC(=O)CCS(=O)(=O)c2ccc3c(c2)oc(=O)n3C)cc1,0.775%
23,CCOC(=O)C1(S(=O)(=O)c2ccc(Cl)cc2)CCN(Cc2ccccc2)CC1,-98.6% (active)

row,Structure (SMILES),"activity change, negative = inhibition"
1,CCc1cc2c(-c3ccccc3)cc(=O)oc2c2c1OCN(Cc1ccc(C)cc1)C2,0.791%
2,CCOc1ccccc1OCCCNCc1ccccc1,-10.8%
3,CCCS(=O)(=O)c1c(Nc2ccccc2C)sc(C(=O)c2ccccc2)c1N,16.8%
4,O=C(OCCO)c1cc(Cl)c(C(=O)OCCO)cc1Cl,-29.4%
5,CCCNC(=O)C1CCC(Cn2c(=O)c3sccc3n(Cc3ccccc3F)c2=O)CC1 (centres undefined),1.25%
6,CCOc1ccc(-n2cnc3c(=O)[nH]c(N)nc32)cc1,29.7%
7,COc1ccccc1CNC(=O)c1ccc(NC(=O)N2CC(C)Sc3ccccc32)cc1 (centres undefined),-6.59%
8,COc1ccc(S(=O)(=O)N2CCN(c3ncnc4c(-c5ccccc5)nsc34)CC2)cc1,3.62%
9,O=c1oc(-c2ccco2)nc2sc3c(c12)CCCCC3,69%
10,CCC(=O)Nc1nc2ccccc2n1Cc1ccccc1C,-81.6% (active)
11,O=C(NCc1ccccc1)c1ccc(S(=O)(=O)Nc2cccc(C(F)(F)F)c2)cc1,-62% (active)
12,Fc1ccc(-c2nn(-c3ccccc3Cl)c3c2cnc2ccccc23)cc1,-6.36%
13,Cc1cccc(NC(=O)NC2(C)CCS(=O)(=O)C2)c1 (centres undefined),14.3%
14,CCOc1ccc(Nc2c(S(=O)(=O)c3ccccc3)cnc3ccccc23)cc1,-70% (active)
15,COc1ccc(SSc2ccc(OC)cc2C(=O)O)c(C(=O)O)c1,4.79%
16,COc1ccc(CCNC(=O)CCCn2c(=O)c3ccccc3n(Cc3ccc(F)cc3Cl)c2=O)cc1OC,12.1%
17,CCn1c2ccccc2c2nnc(SCC(=O)O)nc21,-4.51%
18,CC[n+]1c(C)n(-c2ccccc2)c2ccc(NC(C)=O)cc21,-79.8% (active)
19,O=C(c1ccc(Br)cc1)N(Cc1cccs1)c1ccc(F)cc1,-5.5%
20,O=c1c2ccccc2nc2n1C(CSCc1ccccc1)CS2 (centres undefined),-74.9% (active)
21,Cc1ccc(-n2nc3c(=O)n(C(C)C(=O)NCc4ccc5c(c4)OCO5)nc(C)c3c2C)cc1 (centres undefined),-83.4% (active)
22,Cc1ccc(C)c(Oc2c(C(F)(F)F)oc3c(CN4CCN(C)CC4)c(O)ccc3c2=O)c1,-2.3%
23,CCN(CC)C(=O)CSc1nc2cc3c(cc2c(=O)n1CCCC(=O)NCc1ccc2c(c1)OCO2)OCO3,-89.8% (active)

row,Structure (SMILES),"activity change, negative = inhibition"
1,COc1ccccc1CNS(=O)(=O)CC12CCC(CC1=O)C2(C)C (centres undefined),6.14%
2,CC(C)NS(=O)(=O)c1ccc(OCC(=O)NC2CCCCCC2)cc1,-39.9%
3,O=S(=O)(c1ccc2nc(N3CCN(c4cccc(Cl)c4)CC3)ccc2c1)N1CCCCC1,6.51%
4,CCOc1ccc(NC(=O)Cn2c(=O)n(CCCC(=O)NCc3ccc4c(c3)OCO4)c(=O)c3ccccc32)cc1,22.9%
5,CN1CN(C)c2ccc([N+](=O)[O-])c3cccc1c23,-90% (active)
6,CCc1nn(CC(=O)NCC(C)c2ccccc2)c(=O)c2cc3occc3n12 (centres undefined),-13.6%
7,COc1ccc(C2(Nc3cccc(F)c3)C(=O)c3ccccc3C2=O)cc1,3.54%
8,COc1cc(OC)c2c(c1)OC(=O)CC2c1cc(OC)c(OC)c(OC)c1 (centres undefined),-7.37%
9,CCOC(=O)c1c(C)[nH]c(C)c1S(=O)(=O)N(C)CC(=O)N1CCN(c2ccccc2)CC1,-3.36%
10,CCOC(=O)c1ccc(NC(=O)CC2C(=O)N(c3cccc(OC)c3)C(=O)N2C2CCCCC2)cc1 (centres undefined),-1.63%
11,CCOC(=O)C1=NOC(Cn2cc(C(C)=O)c(=O)[nH]c2=O)C1 (centres undefined),10%
12,Cc1c(C(=O)NCc2ccccc2Br)oc2ccc3c(c12)C(=O)CC(C)(C)O3,-2.86%
13,Cc1ccc(Nc2nc3ccccc3nc2-n2nc(C)cc2C)c(Cl)c1,2.84%
14,COc1ccc(C2NC(=S)NC3=C2CCc2ccccc23)cc1OC (centres undefined),-13.4%
15,Cc1ccc(-c2cn3cc(C)ccc3n2)cc1,-91.4% (active)
16,CC(C)(C)C1CCC(C(=O)Nc2cccnc2)CC1 (centres undefined),-93.5% (active)
17,O=C1Nc2cc(C(=O)N3CCC(N4CCCCC4)CC3)ccc2S/C1=C\c1ccccc1,-88% (active)
18,COc1ccccc1NC(=O)c1oc2ccccc2c1NC(=O)C(C)C,0.436%
19,COc1ccc(CNC(=O)c2ccc3c(O)c(S(=O)(=O)c4ccccc4)c(=O)[nH]c3c2)cc1,6.38%
20,O=C(NCC1CCCO1)c1ccc(S(=O)(=O)Nc2ccc(F)cc2)cc1 (centres undefined),-30.8%

# Reference: PubChem BioAssay AID1259415 (National Center for Advancing Translational Sciences (NCATS), 2018)
